The values below come from PubChem BioAssay (Tox21).

The structures appear in SMILES notation. Records with an inconclusive call do not appear. A call without a number means that no potency is given here. Values without a mark were called inactive. Calls of active or inactive are those of the source. Calls follow the shape of the dose curve; as a rule, active = well fitted cell-killing curve with a large enough effect in the repeat runs; inconclusive = weak or mixed curves, or effect the other way; inactive = no such curve, though single readings can be large or run the other way.

This assay can be described thus: qHTS assay to identify small molecule antagonists of the thyroid receptor (TR) signaling pathway - cell viability counter screen (AID 743064). Also: nearly all actives have a fitted effect of over 50% in size. The note with it: GH3.TRE-Luc viability, CellTiter-Fluor, 24 h; series mostly up to 70.3 µM. The method in brief:
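In rat pituitary GH3.TRE-Luc reporter cells co-exposed to compound and 1 nM T3 for 23.5 h, cytotoxicity was assessed with CellTiter-Fluor in the same wells, read by fluorescence.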
For `CC(C)c1cc(C(C)C)cc(C(C)C)c1`, the Potency result was “inactive”.
As for `CN(C)CCc1c[nH]c2ccc(CS(=O)(=O)N3CCCC3)cc12`, the Potency entry was “inactive”.
The same measure, in the same setting: then `Cc1cc(C)c(C)c(C)c1`, with “inactive”.
For the compound `CC[N+](C)(CC)CC`, the Potency result is “inactive”.
With `CC(=O)Oc1ccc(C(C)=O)cc1`, the Potency entry was “inactive”.
As to `CCN1CCN(C(=O)N[C@@H](C(=O)N[C@@H]2C(=O)N3[C@@H]2SC(C)(C)[C@H]3C(=O)O)c2ccccc2)C(=O)C1=O`, the Potency entry was “inactive”.
As for `CC1(C)CC(N)CC(C)(C)N1`, the Potency entry was “inactive”.
On to `N#CC1(N)CCCCC1`, for which the Potency entry is “inactive”.
For `Cc1cc(N)no1`, the Potency entry was “inactive”.
For `O=C(c1ccccc1)c1cccc(O)c1`, the Potency result is “inactive”.
On to `CN(C)CCCN(C)C`, for which the activity change, negative = cytotoxic was 20.5% [at 8.44 µM].
On to `C=CC(C)(CCC=C(C)C)OC(=O)C(C)C` (stereo unspecified), for which the Potency result was “inactive”.
For `CC[C@@]1(c2ccccc2)NC(=O)N(C)C1=O`, the Potency entry was “inactive”.
In the case of `CCN(CC)CC`, the Potency result is “inactive”.
Regarding `C=CCn1cc[n+](C)c1`, the Potency result was “inactive”.
Turning to `CCCCN1C(=O)c2ccccc2C1=O`, the Potency entry was “inactive”.
